Assay outcomes deposited in PubChem by The Scripps Research Institute Molecular Screening Center.
The list is not random: actives were taken first. Their share in the collection is about 3.5%.
GPR151 activ: human GPR151 activation. AID 1508602. activation, % at 11.2 µM. actives 1% (n = 650,000). Q8TDV0. PathHunter beta-arrestin GPR151 cells, luminescence; in the data active means activation above about 4.9%;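 further: 0% = median of compound wells and 100% = cells with positive control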
TEAD-YAP inh: TEAD-YAP interaction inhibition | HEK-TIYL cells, TEAD-Gal4/YAP UAS-luciferase luminescence | inhibition, % at 9.12 µM | actives 1.4% (n = 640,000) | AID 1259422; in the data active means inhibition above about 32%;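 further: 0% = median of test compound wells and 100% = reference inhibitor wells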
FBW7 act: activators of human E3 ligase FBW7 | AID 1259310 | normalized activity (activation), % at 26.1 µM | actives 0.13% (n = 650,000) | Q969H0 | AlphaScreen FBW7–phospho-cyclin E peptide binding, activator screen; in the data active means normalized activity above about 1.9%;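 further: purified mutant Fbw7 with reduced substrate affinity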
MITF inh: blocks human microphthalmia-associated transcription factor; O75030; AlphaScreen MITF homodimerization, bead proximity signal; inhibition, % at 2.6 µM; actives 0.91% (n = 650,000); AID 1259374; in the data active means inhibition above about 50%;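 further: 0% = vehicle wells with protein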
Target sequence (O75030 whole entry, looked up): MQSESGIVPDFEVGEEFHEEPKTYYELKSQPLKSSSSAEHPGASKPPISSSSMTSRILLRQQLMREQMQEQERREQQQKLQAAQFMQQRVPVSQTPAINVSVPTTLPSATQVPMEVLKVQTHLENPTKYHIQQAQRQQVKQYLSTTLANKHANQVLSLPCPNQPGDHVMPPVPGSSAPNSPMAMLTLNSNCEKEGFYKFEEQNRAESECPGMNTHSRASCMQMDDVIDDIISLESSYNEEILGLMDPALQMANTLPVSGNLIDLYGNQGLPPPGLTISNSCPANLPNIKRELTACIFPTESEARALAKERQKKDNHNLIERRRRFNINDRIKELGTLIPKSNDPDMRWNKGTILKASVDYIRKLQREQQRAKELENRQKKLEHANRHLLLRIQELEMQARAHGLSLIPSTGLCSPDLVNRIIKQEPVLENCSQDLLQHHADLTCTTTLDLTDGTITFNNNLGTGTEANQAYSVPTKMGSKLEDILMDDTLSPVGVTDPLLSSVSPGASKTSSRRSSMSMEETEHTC
MITF confirm: confirmation of human MITF inhibitors; inhibition, % at 2.6 µM; shares compounds with MITF inh; actives 16% (n = 4,700); AlphaScreen MITF homodimerization, biotin/His-MITF beads;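 active means inhibition above a cutoff derived from the DMSO control wells, cut at about 28% in these data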;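 further: 0% = MITF dimer wells with DMSO only; inhibitors lower the bead chemiluminescence by keeping MITF from dimerizing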
AlphaScreen DR: counter-screen: compounds optically interfering with AlphaScreen | AID 1259373 | AlphaScreen optical interference counterscreen, cell-free | IC50, µM | shares compounds with MITF inh | actives 6% (n = 480); call rule not given here
AlphaScreen intf2: AlphaScreen optical interference, counter-screen; actives 7.6% (n = 4,700); inhibition, % at 2.6 µM; shares compounds with MITF inh; LysRS AlphaScreen counterscreen, signal interference, triplicate;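 active means inhibition above a cutoff derived from the DMSO control wells, cut at about 30% in these data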
An asterisk follows results filed as active; . = not tested or not shown; ! = not active in a repeat.

SMILES | GPR151 activ | TEAD-YAP inh | FBW7 act | MITF inh | MITF confirm | AlphaScreen intf2 | others
Cn1c(-c2ccc(F)cc2)cnc1NCc1ccccc1 | -1 | 1 | 0 | 59* | -9 | -3
C=CCNc1nc(-c2ccc(O)cc2)cs1 | -1 | -23 | 0 | 70* | 5 | 22
O=C(COc1ccccc1N1C(=O)c2ccccc2C1=O)c1ccc(F)cc1 | 2 | -5 | 0 | 60* | 2 | 6
O=C(CSc1nnc2ccc(-c3cccnc3)nn12)N1CCCC1 | -1 | -9 | 0 | -2 | . | .
COc1ccc(CN2CCN(C3CCCC3)CC2)c(OC)c1 | -1 | -6 | 0 | 66* | 15 | 10
Cc1cc(C(N)=O)c(C)n1CCCn1ccnc1 | 0 | 2 | -1 | 76* | 15 | 22
CCOc1c(Br)cc(C(N)=O)cc1OC | 2 | 2 | 0 | -1 | . | .
COc1ccc(CCNc2nc(Nc3cc(OC)c(OC)c(OC)c3)nc3c2ncn3C2CCCCC2)cc1 | -1 | 5 | 0 | 14 | . | .
C=CCn1c(SCC(=O)NCc2ccc3c(c2)OCO3)nc2sc3c(c2c1=O)CCC3 | -1 | -11 | 0 | -5 | . | .
NC(=O)c1c(NC(=O)/C=C/c2ccccc2)sc2c1CCC2 | 2 | -80 | 0 | 3 | . | .
CN(c1cccc(NS(=O)(=O)c2ccc([N+](=O)[O-])cc2)c1)S(C)(=O)=O | -2 | 13 | 0 | 51* | 34* | 7 | AlphaScreen DR=>6.5
COc1ccc(CN2CCN(C(=O)c3cc(OC)c(OC)c(OC)c3)CC2)cc1Br | -2 | -4 | 1 | 52* | 6 | 2
COc1ccccc1/C=C1\SC(=O)N(CC(=O)Nc2cccc(C)c2)C1=O | 0 | 13 | 0 | 2 | . | .
COc1ccc(N(CCCN2C(=O)c3cccc4cccc(c34)C2=O)C(=O)c2cc(Cl)cc(Cl)c2)cc1 | -1 | 4 | 0 | -2 | . | .
CCC1CCCCN1C(=O)Cn1nc([N+](=O)[O-])cc1C (configuration not stated) | 0 | 6 | 2 | 91* | 2 | 1
Fc1ccccc1-c1cnc2ccc(NCc3cccs3)nn12 | 0 | 8 | 0 | 53* | 19 | 11
CN1CCCc2cc(C(CNC(=O)c3c(F)cccc3Cl)N3CCOCC3)ccc21 (configuration not stated) | 0 | -5 | 0 | -4 | . | .
COC(=O)c1ccc(COC(=O)CNC(=O)c2ccccc2)cc1 | 1 | 6 | 0 | 10 | . | .
CC(=O)c1ccc(NC(=O)CSc2nnc(-c3ccncc3)n2CCCN(C)C)cc1 | 0 | -13 | 0 | 71* | 7 | 10
c1ccc(-c2nc(NC3CC3)c3ncn(-c4ccccc4)c3n2)cc1 | -2 | 5 | 0 | -2 | . | .
CCN(CC)CCN(C)Cc1ccc(NC(C)=O)cc1 | 1 | 5 | 0 | 64* | -7 | -2
COc1cc(OC)cc(C(=O)N2CCN(Cc3ccncc3)CC2)c1 | 1 | 9 | 0 | 84* | 4 | 4
O=C(N/N=C/c1cccc(Br)c1)C(=O)Nc1cccc(C(=O)O)c1 | 0 | 0 | 0 | 2 | . | .
COc1ccc(CN2CCN(Cc3ccc(Cl)cc3)CC2)cc1OC | 1 | 14 | 0 | 74* | 13 | 0
O=C(NCCO)c1ccc2nc(-c3ccco3)c(-c3ccco3)nc2c1 | -1 | 7 | -1 | 74* | 83* | 24 | AlphaScreen DR=>6.5
SMILES | GPR151 activ | TEAD-YAP inh | FBW7 act | MITF inh | MITF confirm | AlphaScreen intf2 | others
CCOc1ccc2nc(N3CCN(C(=O)C(C)C)CC3)sc2c1 | 1 | -11 | 0 | 13 | . | .
COCCCNC(=O)/C(C#N)=C/c1ccc(-c2ccc(Cl)c(C(=O)O)c2)o1 | 0 | 1 | 0 | 58* | 46* | 19 | AlphaScreen DR=>6.5
CCCCOc1ccc(C(=O)N/C(=C/c2ccco2)C(=O)O)cc1 | -1 | 5 | 0 | 51* | 64* | 2 | AlphaScreen DR=>6.5
Cc1cc(Cl)c(OCCCn2cncn2)c(Br)c1 | 0 | 0 | 0 | 4 | . | .
O=C(NCc1ccccc1)N1CCN2C(=O)[C@H]3CCCN3C(=O)[C@H]2C1 | -1 | 11 | 0 | 76* | 68* | -11 | AlphaScreen DR=>6.5
CC(C)NC(=O)C1CCCN(S(=O)(=O)c2cccs2)C1 (configuration not stated) | 0 | 2 | 0 | -7 | . | .
COCCNC(=O)c1sc2ncnc(N3CCN(c4ccccc4OC)CC3)c2c1C | -1 | 7 | 0 | -7 | . | .
COc1ccc(CN2CCN(Cc3cc(OC)c(OC)cc3OC)CC2)cc1 | 1 | 0 | 0 | 76* | 10 | 19
O=C(Nc1ccccc1F)c1c(O)c2cccc3c2n(c1=O)CC3 | 1 | -13 | 0 | -7 | . | .
COc1cc(CN2CCN(Cc3ccco3)CC2)cc(OC)c1 | 1 | 3 | 0 | 83* | 4 | 20
CN(C)c1ccc(-c2nc(-c3ccco3)cnc2N)cc1 | 0 | -2 | 0 | 14 | . | .
CC1=C/C(=N/Nc2nc3ccccc3[nH]2)CC(C)(C)C1 | 1 | -22 | -1 | 10 | . | .
CC1=C(C(=O)Nc2ccccc2)C(c2ccccc2Cl)C(C#N)=C(SCC(=O)OCc2ccccc2)N1 (configuration not stated) | -1 | -8 | 0 | -11 | . | .
CCC(=O)N/N=C(\C)CC(=O)Nc1ccc2c(c1)OCCO2 | 0 | -12 | 0 | -7 | . | .
CC(C(=O)c1ccc(-c2ccccc2)cc1)[n+]1ccccc1 (configuration not stated) | 0 | 18 | 0 | -10 | . | .
CCN(CC)C(=O)CN1CCCC(c2ncncc2S(C)(=O)=O)C1 (configuration not stated) | 0 | -3 | 0 | 64* | 9 | 11
COc1nccnc1NS(=O)(=O)c1ccc(NC(=O)c2ccc([N+](=O)[O-])c(C)c2)cc1 | -1 | 2 | 0 | 59* | 34* | -3 | AlphaScreen DR=>6.5
COc1ccc(OCCCCCNCCO)cc1 | -2 | -16 | 0 | -7 | . | .
CCOC(=O)C1(N(CC)CC)Sc2cc(C)ccc2NC1=O (configuration not stated) | -2 | -1 | 0 | 7 | . | .
Cc1nc2ccc(Cl)cn2c1C(=O)NN=C1CCCCC1 | 0 | 11 | 0 | 0 | . | .
COc1ccc(Cl)cc1NC(=O)c1cc(S(=O)(=O)NCCc2ccc(Cl)cc2)ccc1F | -1 | -5 | 0 | 16 | . | .
CC(C)(C)OC(=O)N1CCC[C@H](Nc2ccnc(Cl)n2)C1 | 1 | -41 | 0 | 3 | . | .
COc1ccc(-c2[nH]nc3c2C(c2ccc(OC(=O)c4ccco4)c(OC)c2)C(C#N)=C(N)O3)cc1 (configuration not stated) | -1 | 0 | 0 | 3 | . | .
CCOC(=O)c1c(NC(=O)CN(C)Cc2ccccc2)sc2c1CC(C)(C)NC2(C)C | 1 | 8 | -1 | 65* | 0 | 7
